Screening data (PubChem BioAssay)
D1 PAM: Potentiators of Human D1 Dopamine Receptor: qHTS; HEK293 TREx D1 cells, calcium flux, dopamine EC20 potentiation; D(1A) dopamine receptor (Homo sapiens), P21728; potentiation, % at 10 µM; AID 504651, 2011; 0.036% of 360,000 active; in the data active = potentiation above about 30%; note: 0% is about no effect
Target sequence (P21728 whole entry, looked up): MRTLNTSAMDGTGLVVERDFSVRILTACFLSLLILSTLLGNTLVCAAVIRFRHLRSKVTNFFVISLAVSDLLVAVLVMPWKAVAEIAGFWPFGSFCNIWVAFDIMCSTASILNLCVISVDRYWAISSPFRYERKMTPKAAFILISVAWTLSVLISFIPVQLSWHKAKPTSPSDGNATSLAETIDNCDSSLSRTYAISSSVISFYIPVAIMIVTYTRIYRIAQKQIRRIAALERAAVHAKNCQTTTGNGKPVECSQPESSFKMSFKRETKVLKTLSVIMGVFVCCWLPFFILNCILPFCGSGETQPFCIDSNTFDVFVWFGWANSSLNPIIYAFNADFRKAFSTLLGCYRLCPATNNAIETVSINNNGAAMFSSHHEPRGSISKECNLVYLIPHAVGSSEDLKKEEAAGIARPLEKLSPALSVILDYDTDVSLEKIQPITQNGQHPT
D1 antagonist: Antagonist of Human D 1 Dopamine Receptor: qHTS; D(1A) dopamine receptor (Homo sapiens), P21728; HEK293 TREx D1 cells, calcium flux, dopamine EC80; stronger effect = lower value; activity change, negative = inhibition, % at 10 µM; 3.2% of 360,000 active; in the data active = activity change below about -30%; note: % is set by controls: 0 for no effect and ±100 for the full control effect
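Using tetracycline-induced force-coupled D1 Hek293 cells and a calcium dye, signals were followed for 180 s after compound, then for 180 s after EC80 dopamine, to detect inhibitors.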
TRHR enhancer: qHTS for Small Molecule Agonists and Allosteric Enhancers of Human TRH Receptor: Primary Screen for Enhancers | Thyrotropin-releasing hormone receptor (Homo sapiens), P34981 | TRHR cells, fluo-8 calcium fluorescence, EC20 TRH enhancement | enhancement, % at 2 µM | 0.66% of 360,000 active; in the data active = enhancement above about 30%; note: 0% is about no effect
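TRHR-expressing cells loaded with fluo-8 calcium dye were read kinetically (ex 480/em 530) during compound addition, then stimulated with an EC20 of TRH (10 nM final). Enhancement of the Gq-mediated intracellular calcium response was scored.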
TRHR agonist: qHTS for Small Molecule Agonists and Allosteric Enhancers of Human TRH Receptor: Primary Screen for Agonists; activation, % at 2 µM; TRHR cells, calcium flux fluo-8, FDSS agonist mode; 0.18% of 360,000 active; Thyrotropin-releasing hormone receptor (Homo sapiens), P34981; note: 0% is about no effect
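TRHR-expressing cells, plated overnight in medium with 10% serum, were loaded with fluo-8 calcium dye at room temperature. After a 10 s baseline, library compound was pin-added and calcium release was recorded kinetically (ex 480/em 530) as agonist response.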
D1 ag: Allosteric Agonists of the Human D1 Dopamine Receptor: qHTS. HEK293 T-REx D1 cells, calcium flux, agonist mode. D(1A) dopamine receptor (Homo sapiens), P21728. activation, % at 2 µM. 1% of 360,000 active; note: 0% is about no effect
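Agonism was scored from calcium flux recorded over 180 s (1 read/s) after pintool compound addition, following a 10-cycle baseline. Cells were inducible force-coupled HEK293 TREx D1, plated overnight at 30 C and loaded with no-wash calcium dye.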
Active calls of the source: *; ! = a repeat was not active. A selection: hits, their analogues and other compounds. The true share with any hit is near 4.7%. Cut-off read from the data, not from the text of the source, unless noted: active = activation above about 30%; inactive = the rest.

CCN(CC)c1ccc(/C=C(\C#N)C(=O)NCc2ccccc2)cc1 was read as D1 PAM -7.5, D1 antagonist 0.4, TRHR enhancer 3.1, TRHR agonist 10.0 and D1 ag 57.7*.
For COc1ccccc1-c1nc(-c2ccc(C)nc2OC)no1 the results were D1 PAM -1.9, D1 antagonist -31.9*, TRHR enhancer 4.4, TRHR agonist -0.5 and D1 ag 5.6.
Screening CC(=O)N1CCCc2cc(S(=O)(=O)N3CCCC(C(=O)NCc4ccccc4Cl)C3)ccc21 (stereo unspecified) returned D1 PAM -9.4, D1 antagonist -42.2*!, TRHR enhancer -5.3, TRHR agonist 0.6 and D1 ag 0.8.
COc1cccc(CNC(=O)C2CCN(c3ncnc4c3nc3n4CCCCC3)CC2)c1 was read as D1 PAM -3.4, D1 antagonist 4.6, TRHR enhancer 0.2, TRHR agonist -0.8 and D1 ag 0.0.
`CCOC(=O)N1CCc2c(sc3c2c(=O)n(-c2ccccc2C(F)(F)F)c(=O)n3Cc2ccccc2C)C1` gave D1 PAM 0.6, D1 antagonist 3.9, TRHR enhancer 0.6, TRHR agonist -2.1 and D1 ag 11.7.
`O=C(CN(c1ccccn1)S(=O)(=O)c1ccccc1)Nc1ccccc1` gave D1 PAM -2.0, D1 antagonist -4.7, TRHR enhancer 39.4*, TRHR agonist 0.7 and D1 ag 3.4.
CCCNC(=O)c1ccc2c(c1)N=C(CCC)c1ccccc1S2 was read as D1 PAM -0.7, D1 antagonist -24.0, TRHR enhancer -10.5, TRHR agonist 2.6 and D1 ag 10.9.
`COc1ccccc1CN(Cc1ccco1)c1cnc(S(C)(=O)=O)nc1C(=O)Nc1ccccc1Cl` gave D1 PAM -0.5, D1 antagonist 3.9, TRHR enhancer -0.7, TRHR agonist 0.3 and D1 ag 2.4.
`Cc1cccc(C(=O)NCC(=O)N2CCC2)c1` gave D1 PAM -14.6, D1 antagonist -17.3, TRHR enhancer 4.0, TRHR agonist 2.8 and D1 ag 1.2.
COc1cc(SC)ccc1C(=O)OCC(=O)NC1CCCC1 was read as D1 PAM -8.5, D1 antagonist -11.5, TRHR enhancer -2.0, TRHR agonist 0.5 and D1 ag 2.3.
CC(=O)Nc1ccc(S(=O)(=O)N2CCN(CCc3ccccc3)CC2)cc1 was read as D1 PAM -5.6, D1 antagonist -33.2*, TRHR enhancer -2.9, TRHR agonist 0.2 and D1 ag 4.4.
Screening CCc1nn(CC(=O)N2CCN(c3cccc(C(F)(F)F)c3)CC2)c(=O)c2cccn12 returned D1 PAM -4.5, D1 antagonist -41.0*, TRHR enhancer 8.0, TRHR agonist 0.0 and D1 ag 23.8.
`CC(C)OP(=O)(OC(C)C)C1(NS(=O)(=O)c2ccc(Cl)cc2)C=C(Cl)C(=O)C(Cl)=C1` gave D1 PAM 1.5, D1 antagonist -5.4, TRHR enhancer 1.2, TRHR agonist -0.6 and D1 ag 11.3.
CN1CCc2c(sc3c2C(=O)NC(c2cccs2)N3)C1 (stereo unspecified) was read as D1 PAM -3.2, D1 antagonist -48.4*, TRHR enhancer -2.3, TRHR agonist 1.7 and D1 ag 7.9.
`CC(Oc1cccc(Cl)c1)C(=O)N(C)CC(=O)Nc1ccc(N2CCOCC2)cc1` (stereo unspecified) gave D1 PAM -3.1, D1 antagonist -8.8, TRHR enhancer -0.9, TRHR agonist 5.4 and D1 ag 3.2.
Screening COc1ccc(CC(=O)N2CCc3cc(OC)c(OC)cc3C2COc2ccc(OC)cc2)cc1 (stereo unspecified) returned D1 PAM -1.8, D1 antagonist -9.2, TRHR enhancer 7.3, TRHR agonist 0.8 and D1 ag 4.8.
Screening COc1ccc(NC(=O)Cn2c(=O)cnc3ccccc32)cc1S(=O)(=O)N1CCCCC1 returned D1 PAM -4.0, D1 antagonist -47.6*, TRHR enhancer 7.5, TRHR agonist -0.8 and D1 ag -2.4.
For CN(C)c1ccc(NC(=O)Cn2c(SCc3ccc(F)cc3)nc3cccnc32)cc1 the results were D1 PAM -2.8, D1 antagonist 2.3, TRHR enhancer -2.9, TRHR agonist 0.4 and D1 ag 1.8.
Screening COc1ccc(-c2ccc(=O)n(Cc3ccccc3)n2)cc1 returned D1 PAM -1.7, D1 antagonist -24.4, TRHR enhancer -0.5, TRHR agonist 0.0 and D1 ag 0.3.
Cc1c(O)ccc(NS(=O)(=O)c2ccccc2)c1C was read as D1 PAM -4.0, D1 antagonist -36.4*, TRHR enhancer -0.9, TRHR agonist 0.5 and D1 ag 1.3.
CCCCSc1nc(O)c(C2OC(=O)c3c2ccc(OC)c3OC)c(=O)n1-c1ccccc1 (stereo unspecified) was read as D1 PAM 2.1, D1 antagonist -33.5*, TRHR enhancer 31.0*, TRHR agonist 0.3 and D1 ag 0.7.
`Cc1c(OC(C)C(=O)NCCCN2CCCC2=O)ccc2c3c(c(=O)oc12)CCCC3` (stereo unspecified) gave D1 PAM -1.8, D1 antagonist 3.9, TRHR enhancer 19.4, TRHR agonist -0.1 and D1 ag 33.1*.
Screening COc1cccc(C2Nc3ccccc3NC3=C2C(=O)CC(C)(C)C3)c1OC (stereo unspecified) returned D1 PAM 6.3, D1 antagonist 19.3, TRHR enhancer 34.7*, TRHR agonist 0.7 and D1 ag 7.7.
Screening NS(=O)(=O)c1ccc(NC(=O)C(Sc2ccccc2)c2ccccc2)cc1 (stereo unspecified) returned D1 PAM 0.4, D1 antagonist -32.8*, TRHR enhancer -2.7, TRHR agonist 0.7 and D1 ag 3.9.
Screening O=C(NCC1CCN(Cc2cccc(Cl)c2)CC1)Nc1ccc(Cl)cc1 returned D1 PAM -19.0, D1 antagonist -73.3*, TRHR enhancer 9.5, TRHR agonist 2.3 and D1 ag 31.5*.
For CC(C)CC(=O)NC1CC(=O)N(c2ccc3c(c2)OCCO3)C1 (stereo unspecified) the results were D1 PAM -0.5, TRHR enhancer 10.7, TRHR agonist -0.8 and D1 ag 1.0.
Screening Cc1ccc(C2C(C#N)=C(N)Oc3cc(N)ccc32)cc1 (stereo unspecified) returned D1 PAM -2.1, D1 antagonist 1.7, TRHR enhancer -0.5, TRHR agonist -0.1 and D1 ag 1.8.
Screening COc1ccc(Cl)cc1NC(=O)CCN1C(=O)C2CC=CCC2C1=O (stereo unspecified) returned D1 PAM -0.8, D1 antagonist 1.9, TRHR enhancer 0.0, TRHR agonist -0.6 and D1 ag 2.8.
`Cc1cccc(CNC(=O)C2CCC(=O)N(C3CCCC3)C2)c1` (stereo unspecified) gave D1 PAM -0.9, D1 antagonist -45.0*, TRHR enhancer -0.2, TRHR agonist 0.1 and D1 ag 1.4.
